Rows were chosen to be rich in hits. Some 2.9% of all compounds tested hit in one or more screens of this group.
HEK293 viab: GF-AFC viability counterscreen for inhibitors of alpha-synuclein gene (SNCA) expression; Potency, µM (titrated, usually from 57.1 µM), for the others: at the top dose activity change, negative = cytotoxicity, hits mostly cytotoxic; HEK-293-SNCA-luc viability, GF-AFC fluorescence, 24 h; hit rate 0.12% among 150,000; AID 1671193, 2021;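 further: potency means the concentration at half of the fitted maximal effect; 0% = DMSO-treated cells and -100% = medium-only wells without cells; nearly all actives have a fitted effect of over 30% in size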
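Cytotoxicity counterscreen: after 24 h compound treatment of genome-edited SNCA-luciferase HEK-293 cells, live-cell protease substrate GF-AFC read by fluorescence after 30 min; activity scaled between DMSO (0%) and medium-only (-100%), curves Hill-fitted.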
IP6K1 inh: Primary qHTS assay for small molecule inhibitors of Inositol hexaphosphate kinase 1 (IP6K1); Inositol hexakisphosphate kinase 1 (Homo sapiens), Q92551; hit rate 0.81% among 140,000; AID 1645851, 2021; IP6K1 kinase, ADP-Glo luminescence, 2 h; hits give low values; activity change, % (series mostly up to about 58 µM); in the data active means activity change below about -25%; further: on the % scale 0 is the no-effect control and ±100 the full control effect
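ADP-Glo luminescence measures ADP made by human IP6K1 during a 2 h RT reaction with ATP/IP6 (mix at 1.3 mM/130 uM); top library doses 57.5 and 19.1 uM final.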
KDM5B inhibitor: Primary screen for KDM5B Histone Demethylases FDH-coupled qHTS; Lysine-specific demethylase 5B (Homo sapiens), Q9UGL1; KDM5B demethylase, FDH-coupled NADH fluorescence (FDH is formaldehyde dehydrogenase); Potency, µM (top dose mostly 57.7 µM), most hits filed as inhibitors; hit rate 2.6% among 220,000; AID 1347165, 2019; further: potency means the concentration at half of the fitted maximal effect; 0% is about no effect; nearly all actives have a fitted effect of over 70% in size
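Coupled FDH/NAD⁺ fluorescence readout. KDM5BΔAP 200 nM final; compound titration, 10 min RT preincubation; substrate mix 12.5 µM H3K4me3, 25 µM 2-OG, 50 µM Fe(II), 100 µM ascorbate, 0.25 mM NAD⁺, 0.25 U/mL FDH; ΔRFU over 30 min.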
SNCA expr inh: Primary qHTS assay for inhibitors of alpha-synuclein gene (SNCA) expression. HEK-293 SNCA-luciferase knock-in, luminescence, 24 h. Potency, µM (doses to about 57.2 µM), inactives show top-dose activity change, negative = inhibition, hits mostly inhibitors. hit rate 0.17% among 140,000;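 further: potency means the concentration at half of the fitted maximal effect; plate controls were DMSO cells for no effect and cell-free wells for full effect; nearly all actives have a fitted effect of over 45% in size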
The depositor's hits bear a star; i = inactive; ? = inconclusive; nt = no result shown; ! = not active in a repeat; [ ] = dose if it differs, or a comment. Unless noted, the call rests on the fitted dose curve; in most records, active means well fitted curve in the direction sought with a large enough effect; inconclusive means small, poorly fitted or top-dose-only effect, or another doubt; inactive means no such curve, though single readings can be large; an effect the other way counts as inactive or inconclusive.

SMILES	HEK293 viab	IP6K1 inh	KDM5B inhibitor	SNCA expr inh
O=C(NCCC1CCN(C(=O)Nc2cc(F)cc(F)c2)CC1)c1ccccc1	-3.5%	-11.1	i	78.7%
COc1ccc2[nH]c3c(c2c1)CCNC31CCN(C(=O)C2CC2)CC1	0.3%[12.5 µM]	-3.0	?	-21.7%
COc1ccc(-c2onc(C)c2C(=O)NCCCCc2ccccc2)cc1	-11.6%	14.3	i	-9.7%
O=C(NC1CC1)c1cccn2nccc12	-19.1%[87.6 µM]	-8.7	35.5µM*	?
COC(=O)c1ccccc1NC(=O)O[C@@H]1CO[C@H]2[C@@H]1OC[C@@H]2Nc1nccc(-c2ccc3c(c2)OCO3)n1	-9.5%	0.8	28.2µM*	-20.6%
COc1cccc(C(=O)N(Cc2cccc(F)c2)C2CCS(=O)(=O)C2)c1 (centres undefined)	-17.9%	12.4	i	-6.1%
CCOc1ccccc1CN1CCN(C(=O)c2ccccn2)CC1CCO (centres undefined)	-9.3%	-2.6	20µM*	10.2%
Cn1c(C(=O)N2CCN(c3ccccn3)CC2)nc2nc(-c3ccccc3)c(Cl)cc21	?	4.2	35.5µM*	?
Cn1nc(C(=O)NCCc2ccc(Cl)cc2)c2c1-c1ccccc1SC2	-3.3%	5.6	?	?
O=C(CCc1c[nH]c2ccccc12)N1CCC[C@H]1c1nc(-c2ccc(F)cc2)n[nH]1	?	14.9	nt	-19.2%
CC1(C(=O)NC2COC2)CN(Cc2ccccc2)Cc2ccc(Nc3ccccc3)nc21 (centres undefined)	-13.5%[87.6 µM]	-3.0	35.5µM*	-19.9%[87.6 µM]
O=C(CCc1ncc(-c2c(F)cccc2F)o1)N1CCSCC1	nt	nt	i	nt
CS(=O)(=O)N(CC(=O)Nc1ccc(Br)cc1)c1cccc(Cl)c1Cl	nt	nt	i	nt
O=C(O)Cn1ccc2cc(OCc3cccc(-c4ccc(F)cc4F)c3)cnc21	1.5%[87.6 µM]	-19.0	35.5µM*	8.2%[87.6 µM]
Cc1ccc(NC(=O)c2cc3c(N4CCSCC4)nc(C)cn3n2)c(C)c1	2.5%	-16.7	31.6µM*	30.6%
CCn1cc(C(=O)NCC(C)(CC)N2CCOCC2)c2ccccc21 (centres undefined)	nt	nt	i	nt
CC(NC(=O)C1CCN(c2nccc(Nc3ccccc3Cl)n2)CC1)c1ccc(F)cc1 (centres undefined)	-29.7%	-3.9	nt	?
COCCC(=O)N1CCCC(C(=O)N2CCN(c3ccccn3)CC2)CCNC(=O)CC1 (centres undefined)	-1.9%	-8.7	28.2µM*	3.3%
COc1cccc(CC(=O)NCc2nnc3c(-c4nc(C)no4)cccn23)c1	5.4%	4.9	17.8µM*	-5.6%
O=C(c1cncc(N2CCC3(CCCNC3=O)C2)n1)N1CCOCC1 (centres undefined)	-2.9%	-3.8	?	10.3%
COc1cccc(-c2ccc(CN3CCCC(NC(=O)c4ccccc4Cl)C3)cc2)c1 (centres undefined)	-23.9%	-0.1	nt	36.6%
CCN1CCN(c2cc(C)c3cc(NC(=O)c4cccc(C(F)(F)F)c4)ccc3n2)CC1	2.1%	9.4	i	1.3%
CCc1noc(-c2cccn3c(CNC(=O)Cc4ccc(F)cc4)nnc23)n1	1.6%	23.8	28.2µM*	-10.0%
c1ccc(CN2CCC[C@H]2c2nc(-c3ccnc(N4CCOCC4)c3)no2)cc1	-17.9%[87.6 µM]	4.3	35.5µM*	33.2%[87.6 µM]
O=C(NC[C@H]1O[C@@H](CC(=O)N2CCN(c3ccccn3)CC2)[C@H](O)[C@@H]1O)NC1CCCCC1	-6.0%	9.3	25.1µM*	23.4%
SMILES	HEK293 viab	IP6K1 inh	KDM5B inhibitor	SNCA expr inh
COc1ccccc1-c1ccc(C(=O)N2C[C@@H](N(C)C)[C@H](C(C)C)C2)cc1	-19.8%	-16.9	28.2µM*	-13.0%
COc1cccc(CN2CC[C@H](c3nc4ccccc4s3)C2)c1	0.3%[87.6 µM]	-2.3	?	112.4%[87.6 µM]
Cc1nn(-c2ccccc2)c2c1C(C)N(C1CCCN(C(=O)c3ccccc3Cl)C1)C2=O (centres undefined)	nt	-0.2	nt	nt
Cc1cc2ccccc2n1CC(=O)NCC(=O)N1CCCC1	nt	nt	i	nt
COc1ccc(-c2cn3cc(C(=O)NCc4cccnc4)nc3s2)cc1	-13.1%	-7.1	nt	27.4%
O=C(NCc1ccsc1)c1nc(-c2ccc(Cl)cc2)c2cnccn12	17.8%	8.1	i	5.9%
O=[S+]([O-])(NC1CCCN(c2ccc3nnc(C4CC4)n3n2)C1)c1cccs1 (centres undefined)	nt	8.2	nt	nt
O=c1ncn(Cc2ccccc2)c2ccc(-c3cccnc3)nc12	-6.5%[87.6 µM]	1.3	i	1.0%[87.6 µM]
COc1ccc(S(=O)(=O)N2C[C@@H]3C[C@H](C2)c2ccc(-c4cccc(C(F)(F)F)c4)c(=O)n2C3)cc1	-4.2%	5.4	31.6µM*	-10.1%
CC(C)(C)c1ccc(C(=O)Nc2nc3c(s2)C[C@@H]2[C@](C)(CO)[C@H](O)CC[C@@]2(C)[C@@H]3CC(=O)NCc2ccco2)cc1	-17.0%	-16.1	17.8µM*	-28.4%
CCOc1ccc(OCC)c(NC(=O)c2cc3n(n2)CC(c2ccc(Cl)cc2)OC3)c1 (centres undefined)	6.6%	26.3	14.1µM*	11.7%
COc1ccccc1-c1cc(C(=O)NCCc2ccc(Cl)cc2)c2cnn(C)c2n1	-7.0%	-10.1	79.4µM*	7.9%
O=C(N1CCC2(CC1)CC(N(Cc1ccccc1)C1CC1)CCO2)C1(c2ccccc2)CC1 (centres undefined)	?	11.7	i	-24.6%
Cc1ccc(Nc2ccnc(N3CCCC3C(=O)NCc3ccccc3Cl)n2)cc1 (centres undefined)	nt	-1.8	nt	nt
Cc1cc(NC(=O)c2ccc3c(c2)N(C)C2CCCCN2C3=O)ccc1Cl (centres undefined)	28.2%[12.5 µM]	-0.9	?	245.4%
O=C(Nc1ccccc1F)c1ccc(-c2ccccc2)cc1	nt	nt	i	nt
O=C(CC1C(=O)NCCN1Cc1ccccc1)NC1C2CC3CC(C2)CC1C3 (centres undefined)	4.5%	19.5	i	16.6%
CC(=O)N1CCCC(N2C(=O)c3c(c(C)nn3-c3ccccc3)C2C(C)C)C1 (centres undefined)	nt	7.7	nt	nt
O=C(NC1CCCN(c2ccc3nnc(-c4ccccc4)n3n2)C1)c1ccc(Cl)nc1 (centres undefined)	nt	-9.4	nt	nt
Cn1ncc2c(C(=O)C3CCN(Cc4ccccc4)CC3)cc(-c3ccccc3C(F)(F)F)nc21	nt	6.6	nt	nt
Cc1ccc(NC(=O)c2nc(S(C)(=O)=O)ncc2N(Cc2ccco2)Cc2cccs2)cc1C	?	-13.9	i	4.4%
CCc1ccc(C(=O)N2CCCN(c3nnc4ccccn34)CC2)cc1	?	6.7	25.1µM*	?
Cc1cccc(C)c1NC(=O)CO/N=C/c1ccccc1O	nt	nt	i	nt
COCc1nc2nccc(-c3ccc(OC)cc3F)n2n1	12.8%	-3.5	28.2µM*	-8.8%
COCc1ccc2c(c1)c(OC(C)(C)C(=O)NC1CCOCC1)nn2Cc1ccccc1	3.0%[87.6 µM]	1.8	28.2µM*	20.8%[87.6 µM]
Cn1cc(Nc2ccc(Cl)cc2)c2nc(CN3CC[S+](=O)([O-])CC3)cn2c1=O	-2.4%[87.6 µM]	13.6	28.2µM*	10.3%[87.6 µM]
C1CCC(CN2CCn3c(nnc3C3CCCNC3)C2)CC1 (centres undefined)	-29.8%	4.8	25.1µM*	-28.2%
CCc1noc(-c2cccn3c(CNC(=O)c4cccc(C)c4)nnc23)n1	4.4%	15.9	28.2µM*	?
CN(C)C(=O)COC(=O)c1cc(-c2ccc(C3CCNCC3)cc2)c2ccc(-c3ccc(C(F)(F)F)cc3)cc2c1	29.9µM*	1.9	nt	nt

Screening data: PubChem, National Center for Advancing Translational Sciences (NCATS)
